Assay outcomes (PubChem)
Sampled rows, rich in hits. Any-hit rate of the full collection: about 2.9%.
FXN GAA850 act – FXN promoter activators, primary screen, cell-based, luciferase luminescence, HEK293 lucGAA850; AID 540364, 2011; activation, % at 6 µM; 360,000 tested, 0.56% active; HEK293 lucGAA850 FXN promoter luciferase reporter, 24 h; percent of 10 µM SAHA response;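 active = activation above the average of all compounds screened plus 3 SD, cutoff fixed separately per campaign, cut at about 7.5% in these data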
KLK7 zymogen act – proKLK7 zymogen activators, primary screen, biochemical, fluorescence intensity; Kallikrein-7 (Homo sapiens), P49862; purified proKLK7, EDANS-DABCYL substrate fluorescence; 100% is mature enzyme control, 0% vehicle; activation, % at 7 µM; 370,000 tested, 0.9% active; AID 652039, 2013;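 active = activation above the mean of all tested compounds plus 3 SD, computed per campaign excluding outliers beyond control limits, cut at about 13% in these data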
Target sequence (P49862 whole entry, looked up): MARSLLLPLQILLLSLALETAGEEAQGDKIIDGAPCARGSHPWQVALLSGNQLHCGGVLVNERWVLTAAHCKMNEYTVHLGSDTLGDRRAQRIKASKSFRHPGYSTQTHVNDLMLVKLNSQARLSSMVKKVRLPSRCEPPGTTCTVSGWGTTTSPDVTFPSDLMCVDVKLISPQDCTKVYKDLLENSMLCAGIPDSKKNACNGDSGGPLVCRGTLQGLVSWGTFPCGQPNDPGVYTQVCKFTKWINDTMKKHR
FAS-TE inh – FAS thioesterase domain inhibitors, primary screen, biochemical, fluorescence intensity, uHTS. inhibition, % at 15 µM. AID 602261, 2012. recombinant FAS-TE, OMFH fluorogenic substrate, fluorescence endpoint. 360,000 tested, 0.67% active;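 active = compounds whose normalised, plate-corrected inhibition of enzyme fluorescence in the single-dose primary screen is 50% or more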
SMARCA2 activ – SMARCA2 (BRM) function activators, primary screen, cell-based, luminescence, high throughput. MG213 cells, MMTV-luciferase reporter, dexamethasone, overnight. activation, % at 9.1 µM. 370,000 tested, 1% active; in the data active = activation above about 7.8%
SMARCA2 conf – SMARCA2 (BRM) function activators, confirmation, cell-based, luminescence, triplicate; shares compounds with SMARCA2 activ; MG213 cells, MMTV-luciferase with dexamethasone, overnight; MG213 cells expressing E1A, Rb sequestered; DMSO wells 0%, reference activator 100%; 3,500 tested, 30% active; activation, % at 9.1 µM; AID 652260, 2013;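 active = activation above its plate's cutoff, the mean activation of tested wells plus 3 SD, cut at about 7.9% in these data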
VP16 Luc act – GAL4-VP16 luciferase reporter activation, counter-screen for SMARCA2 (BRM) activator project, cell-based, pG5luc, luminescence, high throughput; activation, % at 9.1 µM; AID 686939, 2013; HEK293 GAL4-VP16 pG5luc reporter; scaled: DMSO wells 0%, SAHA wells 100%; 3,500 tested, 41% active; shares compounds with SMARCA2 activ;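 active = activation above the solvent-only control well mean plus 3 SD, averaged across control plates, cut at about 5.2% in these data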
Hits are given with their value.

Screening COc1ccccc1NC(=O)Nc1nc2ccc(S(N)(=O)=O)cc2s1 returned FXN GAA850 act inactive, KLK7 zymogen act inactive, FAS-TE inh inactive, SMARCA2 activ 10, SMARCA2 conf 15 and VP16 Luc act 6.3.
Screening O=C(Nc1ccccc1)c1ccc(NCC2CCCO2)c([N+](=O)[O-])c1 (centres undefined) returned FXN GAA850 act inactive, KLK7 zymogen act inactive, FAS-TE inh inactive, SMARCA2 activ 8.8, SMARCA2 conf inactive and VP16 Luc act inactive.
Screening CC(C)n1cnc2cc(NC(=O)c3ccco3)ccc21 returned FXN GAA850 act inactive, KLK7 zymogen act inactive, FAS-TE inh inactive, SMARCA2 activ 9.6, SMARCA2 conf 13 and VP16 Luc act 9.6.
`COc1ccccc1CN1CCSCC1` gave FXN GAA850 act inactive, KLK7 zymogen act inactive, FAS-TE inh inactive, SMARCA2 activ 9.8, SMARCA2 conf inactive and VP16 Luc act inactive.
Screening CC[C@@]12C(=O)N(c3ccccc3)C(=O)N1[C@H](c1cccc(C)c1)[C@@H]1C(=O)N(Cc3ccccc3)C(=O)[C@@H]12 returned FXN GAA850 act inactive, KLK7 zymogen act inactive, FAS-TE inh inactive and SMARCA2 activ inactive.
O=C(Nc1cccc(C(=O)Nc2cccc(Br)c2)c1)c1ccccc1 was read as FXN GAA850 act inactive, KLK7 zymogen act inactive, FAS-TE inh inactive and SMARCA2 activ inactive.
Screening COC(=O)[C@H](C)NC(=O)C(Cc1ccc2c(c1)OCO2)NC(C)=O (some centres undefined) returned KLK7 zymogen act inactive and SMARCA2 activ inactive.
For CCCCNC(=O)N1CCOCCOCCN(C(=O)NCCCC)CCOCC1 the results were FXN GAA850 act inactive, KLK7 zymogen act inactive, FAS-TE inh inactive and SMARCA2 activ inactive.
CC1=C(C)C(=O)N(C(C)CCc2ccccc2)C1=O (centres undefined) was read as FXN GAA850 act inactive, KLK7 zymogen act inactive, FAS-TE inh inactive and SMARCA2 activ inactive.
Screening CC(=O)c1ccc(-c2cccc3nccn23)cc1 returned FXN GAA850 act inactive, KLK7 zymogen act inactive, FAS-TE inh inactive and SMARCA2 activ inactive.
`CCn1cc(C(=O)N2CCCC(N3CCN(c4ccccc4C)CC3)C2)cn1` (centres undefined) gave FXN GAA850 act inactive, KLK7 zymogen act inactive, FAS-TE inh inactive, SMARCA2 activ 12.4, SMARCA2 conf inactive and VP16 Luc act inactive.
For CCCCC#Cc1ccccc1COC[B-](F)(F)F the results were KLK7 zymogen act inactive, SMARCA2 activ 17, SMARCA2 conf 7.9 and VP16 Luc act 5.9.
O=C(COc1ccc(Br)cc1Br)NNC(=O)c1cccs1 was read as FXN GAA850 act inactive, KLK7 zymogen act inactive, FAS-TE inh inactive, SMARCA2 activ 10.5, SMARCA2 conf inactive and VP16 Luc act 8.8.
O=C(c1cccc([N+](=O)[O-])c1)N(c1ccccn1)c1ccccn1 was read as FXN GAA850 act inactive, KLK7 zymogen act inactive, FAS-TE inh inactive, SMARCA2 activ 8.0, SMARCA2 conf inactive and VP16 Luc act inactive.
COc1nc(-c2ccccc2)nnc1-c1ccccc1 was read as FXN GAA850 act inactive, KLK7 zymogen act inactive, FAS-TE inh inactive, SMARCA2 activ 11, SMARCA2 conf inactive and VP16 Luc act 13.
Screening O=C(Nc1ccc(NC(=O)c2ccco2)nc1)c1cccnc1 returned FXN GAA850 act inactive, KLK7 zymogen act inactive, FAS-TE inh inactive, SMARCA2 activ 8.7, SMARCA2 conf 9.1 and VP16 Luc act 12.
For O=C(NC(=S)Nc1ccccn1)c1ccco1 the results were FXN GAA850 act inactive, KLK7 zymogen act inactive, FAS-TE inh inactive, SMARCA2 activ 8.8, SMARCA2 conf 12.4 and VP16 Luc act 8.6.
Cc1cccc(Cc2cnc(NC(=O)c3ccc(C)o3)s2)c1 was read as FXN GAA850 act inactive, KLK7 zymogen act inactive, FAS-TE inh inactive, SMARCA2 activ 11, SMARCA2 conf inactive and VP16 Luc act inactive.
For CCc1ccccc1NC(=O)C/C(C)=N/NC(=O)COc1ccccc1C the results were FXN GAA850 act inactive, KLK7 zymogen act inactive, FAS-TE inh inactive and SMARCA2 activ inactive.
For O=C1NC(=S)N/C1=C/c1cc2c(cc1[N+](=O)[O-])OCO2 the results were FXN GAA850 act inactive, KLK7 zymogen act inactive, FAS-TE inh inactive, SMARCA2 activ 11, SMARCA2 conf inactive and VP16 Luc act inactive.
`Nc1nnc(SCC(=O)c2ccco2)s1` gave FXN GAA850 act inactive, KLK7 zymogen act inactive, FAS-TE inh inactive and SMARCA2 activ inactive.
`CCC(=O)C1CCCN(C(=O)CCc2nnc(C3(c4ccc(Cl)cc4)CCC3)o2)C1` (centres undefined) gave FXN GAA850 act inactive, KLK7 zymogen act inactive, FAS-TE inh inactive, SMARCA2 activ 8.8, SMARCA2 conf inactive and VP16 Luc act 5.2.
`Cc1ccc(NNC(=O)c2c(F)cccc2Cl)cc1C` gave FXN GAA850 act inactive, KLK7 zymogen act inactive, FAS-TE inh inactive, SMARCA2 activ 8.1, SMARCA2 conf inactive and VP16 Luc act inactive.
`O=C(NC(=S)Nc1ccccc1)c1ccc(Br)o1` gave FXN GAA850 act inactive, KLK7 zymogen act inactive, FAS-TE inh inactive, SMARCA2 activ 9.3, SMARCA2 conf 13 and VP16 Luc act 6.2.
`Cc1cc2nc(-c3ccc(SCC(=O)Nc4nccs4)nc3)[nH]c2cc1C` gave FXN GAA850 act inactive, KLK7 zymogen act inactive, FAS-TE inh inactive and SMARCA2 activ inactive.
Screening O=C(/C=C\Nc1ccc2c(c1)OCO2)c1ccc(Cl)s1 returned FXN GAA850 act inactive, KLK7 zymogen act inactive, FAS-TE inh inactive and SMARCA2 activ inactive.
For O=C(CCc1ccc(S(=O)(=O)NCCc2ccccc2)cc1)NCc1ccco1 the results were FXN GAA850 act inactive, KLK7 zymogen act inactive, FAS-TE inh inactive and SMARCA2 activ inactive.
Screening O=C(NC(=S)Nc1ccccc1Br)c1cccnc1 returned FXN GAA850 act inactive, KLK7 zymogen act inactive, FAS-TE inh inactive and SMARCA2 activ inactive.
`O=C(Nc1ccc(C(=O)O)cc1)/C(=C\C=C\c1ccccc1)NC(=O)c1ccc(Br)cc1` gave FXN GAA850 act inactive, KLK7 zymogen act inactive, FAS-TE inh inactive and SMARCA2 activ inactive.
Screening Cc1nc(SCC(=O)N2CCc3ccccc32)n[nH]1 returned FXN GAA850 act inactive, KLK7 zymogen act inactive, FAS-TE inh inactive, SMARCA2 activ 8.7, SMARCA2 conf 8.6 and VP16 Luc act inactive.
